This experiment has as its system VDR:RXRa (NR concentration 270 nM, RXRa partner concentration 90 nM). Put plainly: PBM binding z-score (relative to random genomic background probes); higher = stronger binding; sequences stand for … in GC…GCGATTGACAGCGTAGAATGAAGG
On the procedure:
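Protein-binding microarray (Agilent 4x180K custom design, double-stranded 60-nt probes: 5' GC cap, 34-nt variable region, 24-nt constant primer region; full probe sequence given). Purified or IVT nuclear receptor:RXRα heterodimers (3:1 NR:RXRα, mostly 270:90 nM) or homodimers were incubated for 1 h in PBS with 2% milk and no ligand, then detected with Alexa488 antibodies. Fluorescence from o1-orientation probes (~5 replicates averaged) was converted to z-scores against 500 random hg19 background probes. Variable regions are seed direct-repeat (DR0–DR5) sites, all their single-nucleotide variants and half-site ablations.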
ACTAGCAGGCCAGGTTTGGGTCACTCAAACAAAG yielded a PBM binding z-score of 0.437. For the sequence TCTGCTAGGTCAGTTGGTCAGGTAACGAGCTGCC, the PBM binding z-score was -0.0561. GCGACTGGGGCAAAGCCGGTTACCATAAGGTTGG yielded a PBM binding z-score of -0.76. Sequence AATACAGGGTCACTAGGCGAGAGTAGGTACGAAT had a PBM binding z-score of 4.12. CCGACTGGGGCAGAAAGGTTGCCATACCATCCGG came in with a PBM binding z-score of -0.0793.

ATACCAAGTTGATCGTGAGGTCGTTGATACTAAC returned a PBM binding z-score of 2.68. In turn, TATACAGGGTCAAAGGCTAGAGTACGAATGTCGA returned a PBM binding z-score of 4.8.

Turning to TCTCGGAGGACACCAAGGTCAGAGCTTTCCAGAG, the PBM binding z-score was 3.36.

Take CTCGCAAGGTCGTGCTCAGGTGAGTATACCAAAC: the PBM binding z-score is 2.24. As for ATATGTAGCTTATCGGGTCATTCAGTTTGCGCAT, the PBM binding z-score was found to be 4.71. Sequence TCGACTAGGTTACCAATGGGGCATTCAGCTTTCT had a PBM binding z-score of 0.439. To AGTCAAAGTTCACTAGGGAACGTAAGATTCAGCT belongs 3.85. For GATACAGGGTCAACGCCAGAGTACGCGTATTGAT, the PBM binding z-score amounted to 4.77. As for ATCTCTAGGTAACCAAGTTCAGTCAATGCCGAAC, the PBM binding z-score came out at 4.36. To GGAACCAGGGCAAGTTGATAGCAGAGTTTGATGG belongs 0.319; to CGACCAAGGTCAAAGGTCAGTGAAGAGATGACGG, 6.85; to AATACAGGGTCATCGTCGGCCAGAGTACGCACAG, 5. Sequence TCTTGCAGATCAAAGGTTAAGAAAGCCGAAGCCT displayed a PBM binding z-score of 1.3.

Take AGACTGAGGTTAAGATCAGGGAAACAGAATACAT: the PBM binding z-score was found to be 0.967. To GCTGCTAGGCCAACTGATGGTCAGCTAAAGCTCG belongs -0.87; to ATCGAAAGGTCGGCGAGGTGAGTATACACCGTTT, 4.48; to AATACAGGGTCATTGTAGGCCAGAGTACGCACAG, 5.08.

In the case of TCTATTAGATGAAGGGCAACCGACGAGTCCGTTT, the PBM binding z-score was 1.02. To CTTCGGAGGACAACAGGAGGTCAGAGCTGCCAGA belongs 2.12. For the sequence ATATGTTGGTTATCGGGTCATTCAGTTTGCGCAT, the PBM binding z-score came to 4.86. To TTTCCAAGGTGAGCTGAGGTCGTTGATCCAACTC belongs 4.12; to AGCATGAGGTTATACGTAGATCAGGGAAGAAAGT, 1.44. In the case of GCAGACAGGTTAAACGCAGGTAACTCAGGGTGGC, the PBM binding z-score was determined as 0.135. TCTAGTTGGTCAAAAGTCACACACTCGAAATGCG had a PBM binding z-score of 1.21. The sequence CCTCGGAGGACGACAGGAGGTCAGAGCTGCCAGA had a PBM binding z-score of 1.44. For CGTCCAGGGTCAGAGAGGTCAGTGAATGCCGAGT the value was 7.46; for ATCGAAAGGTCGAGGTGATTATAGAGAAAGGGAA, 2.43; for CCTTACGGGTCACTCCAGGTTGTAGCATCGGAGT, 3.62. Turning to AGTCAAAGTTCACTAGGTAACCTAAGATTCAGCT, the PBM binding z-score is 4.04. Take CCTAGCAGGCCAGGGGCACTCAAGCATTTCGCTT: the PBM binding z-score was -0.66. For CTCGAAAGGTCGTGCTCAGGTAAGTATACCAAAC the value was 3.36. Take GCTAGTTGATCAGTAAAAGGTCACACACCGGTCG: the PBM binding z-score was found to be 3.87.

In the case of TGAATGAGGTTATAAGATCAGGGATCGTTGCAAA, the PBM binding z-score was 0.956. On to GCGACTTGGGCATCAGCAGGTTACCATAACTTAA, for which the PBM binding z-score is -0.417. GGAACGAGGGCATTCGAGTTGATAGCGTGGCGAT returned a PBM binding z-score of 3.59.

The values are drawn from the supplement of paper PMC6555819.
